Results: article PMC11006913

Columns and labels:
Test in all cases: PBM; 200 nM protein, PBS
Conditions in all cases: dsDNA, one strand shown
VAX1 [1] = target: VAX1 (Homo sapiens, UniProt Q5SQQ9 86-172)
VAX1 [2] = target: VAX1 (Homo sapiens, UniProt Q5SQQ9 86-172, T142I)
VAX1 [3] = target: VAX1 (Homo sapiens, UniProt Q5SQQ9 86-172, K157R)
HOXD13 = HOXD13 (Homo sapiens, UniProt P35453 263-343, T313A)
HOXD13, sequence (P35453 263-343 T313A): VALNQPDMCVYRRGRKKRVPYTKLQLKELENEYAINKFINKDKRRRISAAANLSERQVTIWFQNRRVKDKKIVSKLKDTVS

VAX1 (Homo sapiens, UniProt Q5SQQ9 86-172, T142I), sequence (Q5SQQ9 86-172 T142I): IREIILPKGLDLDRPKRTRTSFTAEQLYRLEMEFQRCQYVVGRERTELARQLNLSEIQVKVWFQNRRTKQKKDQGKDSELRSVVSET
VAX1 (Homo sapiens, UniProt Q5SQQ9 86-172, K157R), sequence (Q5SQQ9 86-172 K157R): as the sequence (Q5SQQ9 86-172 T142I) above, with I57T, K72R counted along it
VAX1 (Homo sapiens, UniProt Q5SQQ9 86-172), sequence (Q5SQQ9 86-172): as the sequence (Q5SQQ9 86-172 T142I) above, with I57T counted along it

Sequence	binding signal (VAX1 [1])	binding signal (VAX1 [2])	binding signal (VAX1 [3])	binding signal (HOXD13)
GCTCAGCC	6.9 upbm affinity estimate (log intensity, higher = more binding, comparable within an allelic series)	6.99 upbm affinity estimate (log intensity, higher = more binding, comparable within an allelic series)	6.88 upbm affinity estimate (log intensity, higher = more binding, comparable within an allelic series)	–
CGAAGCAG	6.89 upbm affinity estimate (log intensity, higher = more binding, comparable within an allelic series)	7.23 upbm affinity estimate (log intensity, higher = more binding, comparable within an allelic series)	7.1 upbm affinity estimate (log intensity, higher = more binding, comparable within an allelic series)	–
GATTTAGA	9.33 upbm affinity estimate (log intensity, higher = more binding, comparable within an allelic series)	9.17 upbm affinity estimate (log intensity, higher = more binding, comparable within an allelic series)	9.1 upbm affinity estimate (log intensity, higher = more binding, comparable within an allelic series)	–
CCAATCTA	9.3 upbm affinity estimate (log intensity, higher = more binding, comparable within an allelic series)	8.82 upbm affinity estimate (log intensity, higher = more binding, comparable within an allelic series)	9.11 upbm affinity estimate (log intensity, higher = more binding, comparable within an allelic series)	–
AGCCCGTG	7.01 upbm affinity estimate (log intensity, higher = more binding, comparable within an allelic series)	7.09 upbm affinity estimate (log intensity, higher = more binding, comparable within an allelic series)	7.28 upbm affinity estimate (log intensity, higher = more binding, comparable within an allelic series)	–
GCGGAGAC	7.14 upbm affinity estimate (log intensity, higher = more binding, comparable within an allelic series)	7.32 upbm affinity estimate (log intensity, higher = more binding, comparable within an allelic series)	7.29 upbm affinity estimate (log intensity, higher = more binding, comparable within an allelic series)	–
ATATCGAA	8.69 upbm affinity estimate (log intensity, higher = more binding, comparable within an allelic series)	8.53 upbm affinity estimate (log intensity, higher = more binding, comparable within an allelic series)	–	–
GCGCCGGA	7.27 upbm affinity estimate (log intensity, higher = more binding, comparable within an allelic series)	7.29 upbm affinity estimate (log intensity, higher = more binding, comparable within an allelic series)	7.2 upbm affinity estimate (log intensity, higher = more binding, comparable within an allelic series)	–
ATTTATAA	10.7 upbm affinity estimate (log intensity, higher = more binding, comparable within an allelic series)	10.5 upbm affinity estimate (log intensity, higher = more binding, comparable within an allelic series)	10.4 upbm affinity estimate (log intensity, higher = more binding, comparable within an allelic series)	–
AATATTGG	9.86 upbm affinity estimate (log intensity, higher = more binding, comparable within an allelic series)	9.41 upbm affinity estimate (log intensity, higher = more binding, comparable within an allelic series)	9.62 upbm affinity estimate (log intensity, higher = more binding, comparable within an allelic series)	–
GCATATGA	8.94 upbm affinity estimate (log intensity, higher = more binding, comparable within an allelic series)	8.6 upbm affinity estimate (log intensity, higher = more binding, comparable within an allelic series)	8.79 upbm affinity estimate (log intensity, higher = more binding, comparable within an allelic series)	–
AATATGCT	9.71 upbm affinity estimate (log intensity, higher = more binding, comparable within an allelic series)	9.56 upbm affinity estimate (log intensity, higher = more binding, comparable within an allelic series)	9.53 upbm affinity estimate (log intensity, higher = more binding, comparable within an allelic series)	–
AGGCGGGA	6.99 upbm affinity estimate (log intensity, higher = more binding, comparable within an allelic series)	7.2 upbm affinity estimate (log intensity, higher = more binding, comparable within an allelic series)	7.24 upbm affinity estimate (log intensity, higher = more binding, comparable within an allelic series)	–
ATGATGAA	9.52 upbm affinity estimate (log intensity, higher = more binding, comparable within an allelic series)	9.3 upbm affinity estimate (log intensity, higher = more binding, comparable within an allelic series)	9.22 upbm affinity estimate (log intensity, higher = more binding, comparable within an allelic series)	–
ATATGTCC	9.38 upbm affinity estimate (log intensity, higher = more binding, comparable within an allelic series)	8.89 upbm affinity estimate (log intensity, higher = more binding, comparable within an allelic series)	9.07 upbm affinity estimate (log intensity, higher = more binding, comparable within an allelic series)	–
GTCCCTAA	9.58 upbm affinity estimate (log intensity, higher = more binding, comparable within an allelic series)	9.36 upbm affinity estimate (log intensity, higher = more binding, comparable within an allelic series)	9.3 upbm affinity estimate (log intensity, higher = more binding, comparable within an allelic series)	–
AGGTAAAT	10.4 upbm affinity estimate (log intensity, higher = more binding, comparable within an allelic series)	10.2 upbm affinity estimate (log intensity, higher = more binding, comparable within an allelic series)	10.2 upbm affinity estimate (log intensity, higher = more binding, comparable within an allelic series)	–
CCGTGAAG	7.1 upbm affinity estimate (log intensity, higher = more binding, comparable within an allelic series)	7.21 upbm affinity estimate (log intensity, higher = more binding, comparable within an allelic series)	7.02 upbm affinity estimate (log intensity, higher = more binding, comparable within an allelic series)	–
CATTACGC	11.1 upbm affinity estimate (log intensity, higher = more binding, comparable within an allelic series)	10.6 upbm affinity estimate (log intensity, higher = more binding, comparable within an allelic series)	10.7 upbm affinity estimate (log intensity, higher = more binding, comparable within an allelic series)	–
GTTTACAA	–	–	–	11.6 upbm affinity estimate (log intensity, higher = more binding, comparable within an allelic series)
AAGTAAAT	10.5 upbm affinity estimate (log intensity, higher = more binding, comparable within an allelic series)	10.2 upbm affinity estimate (log intensity, higher = more binding, comparable within an allelic series)	10.2 upbm affinity estimate (log intensity, higher = more binding, comparable within an allelic series)	–
AGATGAGC	8.9 upbm affinity estimate (log intensity, higher = more binding, comparable within an allelic series)	–	8.88 upbm affinity estimate (log intensity, higher = more binding, comparable within an allelic series)	–
CGACTCCG	6.81 upbm affinity estimate (log intensity, higher = more binding, comparable within an allelic series)	7.11 upbm affinity estimate (log intensity, higher = more binding, comparable within an allelic series)	7.09 upbm affinity estimate (log intensity, higher = more binding, comparable within an allelic series)	–
AGCCATTA	11.7 upbm affinity estimate (log intensity, higher = more binding, comparable within an allelic series)	11.3 upbm affinity estimate (log intensity, higher = more binding, comparable within an allelic series)	11.2 upbm affinity estimate (log intensity, higher = more binding, comparable within an allelic series)	–
AATTGACG	10.6 upbm affinity estimate (log intensity, higher = more binding, comparable within an allelic series)	10.1 upbm affinity estimate (log intensity, higher = more binding, comparable within an allelic series)	10.2 upbm affinity estimate (log intensity, higher = more binding, comparable within an allelic series)	–
CTGAGCCC	7.3 upbm affinity estimate (log intensity, higher = more binding, comparable within an allelic series)	7.49 upbm affinity estimate (log intensity, higher = more binding, comparable within an allelic series)	7.38 upbm affinity estimate (log intensity, higher = more binding, comparable within an allelic series)	–
AGCCTCCG	6.91 upbm affinity estimate (log intensity, higher = more binding, comparable within an allelic series)	7 upbm affinity estimate (log intensity, higher = more binding, comparable within an allelic series)	6.91 upbm affinity estimate (log intensity, higher = more binding, comparable within an allelic series)	–
